The results in this text go back to PubChem BioAssay AID1053118 (Broad Institute, 2014).

The structures appear in SMILES notation. Measured potencies and affinities stand elsewhere. A number with no mark means an inactive call.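 Rule for the calls: active = fitted half-maximal concentration for ATP signal loss at most twice the top valid dose; inconclusive = flat curve between -70 and -30%, or an invalid fit; inactive = flat within ±30%, wrong direction, or potency past limit.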

The test in a line: HepG2 cell cytotoxicity, dose response, cytotoxicity control, cherry-picks, set 5 (AID 1053118).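 Note: 0% = neutral control wells and -100% = mitoxantrone positive control wells.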 As to conditions: HepG2 viability, ATP luminescence, 72 h; series mostly up to 26 µM; activity change, negative = cytotoxicity: at the top concentration.
Turning to `C[C@H](CO)N1C[C@H](C)[C@H](CN(C)Cc2ccccc2)Oc2ncc(-c3ccccc3)cc2C1=O`, the “activity change, negative = cytotoxicity” value was -12.3%.
Regarding `C[C@H](CO)N1C[C@H](C)[C@@H](CN(C)Cc2ccccc2)Oc2ncc(-c3ccccc3)cc2C1=O`, the “activity change, negative = cytotoxicity” value is -17.7%.
As to `O=C(CCC(=O)c1cccs1)NCc1cccnc1`, the “activity change, negative = cytotoxicity” value is 6.99%.
The result for `CCC(C)(C)NC(=O)C(OC(=O)c1ccco1)c1ccccc1OC` (stereo not given) reads -12.4%.
The result for `Cc1cccc(NC(=O)c2ccc(C3SCC(=O)N3CCc3ccccc3)cc2)c1` (stereo not given) reads -23.6%; that for `COc1ccc(Cl)cc1NC(=O)CSc1nc(Nc2ccccc2)nc(N2CCOCC2)n1`, 13.1%; that for `COc1ccc(-c2oc3ncnc(NCCCN4CCOCC4)c3c2-c2ccc(OC)cc2)cc1`, 19.9%.
On to `C[C@H](O)C#Cc1ccc2c(c1)O[C@@H](CN(C)C)[C@H](C)CN([C@H](C)CO)S2(=O)=O`, for which the “activity change, negative = cytotoxicity” value is -10.7%.
Turning to `Cc1ccc(CS(=O)Cc2ccc(C(=O)NC3CCCC(C)C3C)o2)cc1` (stereo not given), the “activity change, negative = cytotoxicity” value is -8.58%.
The result for `C[C@H]1CN([C@@H](C)CO)C(=O)c2cc(NC(=O)C3CCCCC3)ccc2O[C@@H]1CN(C)Cc1ccc(-c2ccccc2)cc1` reads -9.22%; that for `C[C@H](CO)N1C[C@H](C)[C@H](CN(C)C(=O)Nc2cccc3ccccc23)Oc2c(NC(=O)Nc3ccc(C(F)(F)F)cc3)cccc2C1=O`, -13.8%.
For the compound `c1ccc2[nH]c(SCc3cn4cccnc4n3)nc2c1`, the “activity change, negative = cytotoxicity” value is 35.2%.
Regarding `C[C@H](CO)N1C[C@H](C)[C@H](CN(C)Cc2ccc(-c3ccccc3)cc2)Oc2ccc(NC(=O)C3CCCCC3)cc2C1=O`, the “activity change, negative = cytotoxicity” value was -13.1% [at 23.5 µM].
On to `CCOC(=O)c1nnn(-c2ccc(OC)cc2)c1N`, for which the “activity change, negative = cytotoxicity” value was 28.6%.
On to `O=C(Nc1ccccc1F)N1C[C@@H]2[C@H](c3ccccc31)[C@@H](CO)N2C(=O)C1CC1`, for which the “activity change, negative = cytotoxicity” value was -14.9%.
`OC(CNC1CCCc2ccccc21)COc1c(Cl)cccc1Cl` (stereo not given): the “activity change, negative = cytotoxicity” value was -7.92%.
As to `COCC(=O)Nc1ccc2c(c1)C(=O)N(C)[C@@H]1CC[C@@H](CC(=O)NCc3ccccc3Cl)O[C@H]1CO2`, the “activity change, negative = cytotoxicity” value is 5.36% [at 23.5 µM].
Consider `C[C@@H]1CN([C@H](C)CO)C(=O)c2cc(-c3ccccc3)cnc2O[C@H]1CN(C)Cc1ccccc1`, for which the “activity change, negative = cytotoxicity” value was -12.2%.
Regarding `Cc1ccc(S(=O)(=O)N2CC[C@@H]3[C@H](CO)Nc4ccc(-c5cccc(C(=O)N(C)C)c5)cc4[C@@H]32)cc1`, the “activity change, negative = cytotoxicity” value was -21.2%.
Take `Nc1c(C(=O)NCc2ccco2)nnn1Cc1ccccc1`: the “activity change, negative = cytotoxicity” value is -25.9%.
To `COCC(C)n1c(SCc2nc(N)nc(Nc3ccccc3C)n2)nc2ccccc2c1=O` (stereo not given) belongs 14.1%; to `Cc1ccc(S(=O)(=O)N2CC3(C)CN(S(=O)(=O)c4ccc(C)cc4)CC(C)(C2)C3=O)cc1`, -20.6%.
Consider `CCCCNC(=O)Nc1nc2ccc(CC)cc2s1`, for which the “activity change, negative = cytotoxicity” value is -15%.
In the case of `C[C@@H]1CN([C@H](C)CO)C(=O)c2cc(-c3ccccc3)cnc2O[C@@H]1CN(C)Cc1ccccc1`, the “activity change, negative = cytotoxicity” value was -13%.
Take `CO[C@@H]1CN(C)C(=O)c2cc(NC(=O)Nc3ccc(Cl)c(Cl)c3)ccc2OC[C@H](C)NC[C@H]1C`: the “activity change, negative = cytotoxicity” value was -17.4%.
The result for `C[C@H](CO)N1C[C@H](C)[C@H](CN(C)C(=O)c2cccc(F)c2)Oc2ncc(-c3ccccc3)cc2C1=O` reads -4.86%.
Take `COc1cccc(-c2ccc3c(c2)[C@@H]2[C@@H](CCN2S(=O)(=O)c2cccc(OC)c2)[C@H](CO)N3)c1`: the “activity change, negative = cytotoxicity” value is -18.7%.
Take `COc1ccc(-c2csc(CCn3nc(C)cc3C)n2)cc1OC`: the “activity change, negative = cytotoxicity” value is -11.4%.
Consider `C[C@H]1CN([C@@H](C)CO)C(=O)c2cc(NC(=O)C3CCCCC3)ccc2O[C@H]1CN(C)Cc1ccc(-c2ccccc2)cc1`, for which the “activity change, negative = cytotoxicity” value was -19.6%.
As for `Cc1ccc(O)c(-c2cc(-c3cccc(Br)c3)n[nH]2)c1`, the “activity change, negative = cytotoxicity” value is 2.04%.
On to `CN1c2ccc(-c3ccccc3)cc2[C@@H]2[C@@H](CCN2C(=O)CN2CCOCC2)[C@H]1CO`, for which the “activity change, negative = cytotoxicity” value is 8.94% [at 23.5 µM].
On to `CCN(Cc1ccncc1)C(=O)c1ccc2c(c1)S(=O)(=O)c1ccccc1C2=O`, for which the “activity change, negative = cytotoxicity” value was -19.5%.
Consider `CC(C)Cc1nnc(NC(=O)CSc2nc(N)cc(=O)[nH]2)s1`, for which the “activity change, negative = cytotoxicity” value is -7.72%.
Regarding `Cc1ccc(S(=O)(=O)N2CC[C@@H]3[C@@H](CO)Nc4ccc(-c5cccc(C(=O)N(C)C)c5)cc4[C@@H]32)cc1`, the “activity change, negative = cytotoxicity” value was 54.7%.
In the case of `O=C(NCCS(=O)(=O)N1CCN(c2ccc(F)cc2)CC1)c1ccc(Br)o1`, the “activity change, negative = cytotoxicity” value was -21.6%.
